Vif imaging – blocks HIV Vif function; HEK293T cells, Vif self-association by quenched fluorescence, imaging, 24 h; inhibition, % at 7.49 µM; 0.35% of 340,000 active; AID 602346; in the data active = inhibition above about 50%, passing the limit was not always enough
aDG glyco up – alpha-DG glycosylation activation | Pro5-aDG cells, alpha-DG glycosylation AlphaScreen (IIH6); 0% Pro5, 100% B10-LARGE cell signal | 0.22% of 360,000 active | activation, % at 10 µM | AID 624168;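 active = activation of at least 8% versus controls, or a plate z-score of at least 8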;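 also: Pro5 are CHO cells carrying HIG-tagged alpha-DG that lacks glycosylation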
H9c2 protect – modulators protecting cardiomyocytes from myocardial damage; H9c2 cardiomyocytes, H2O2 injury protection, ATPLite, 2 h; protection from H2O2 cell death, % at 20 µM; 0.63% of 360,000 active;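 active = compounds giving at least 50% protection of heart cells from peroxide-induced death in the single-dose screen, raw or plate-pattern-corrected value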
Glyco luc inh – N-linked glycosylation inhibition; reporter increase, % at 12.5 µM; D54 ERlucT glycosylation luciferase reporter, 24 h; percent of 100 nM tunicamycin response; 0.23% of 360,000 active; AID 588692;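 active = mean luciferase reporter signal, scaled so untreated is 0 and the glycosylation-blocking control 100, at or above a set limit in every replicate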;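 also: luciferase carries N-glycosylation sites so blocking glycosylation raises the light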
ARNT-TACC3 inh – disruptors of human ARNT/TACC3 interaction; 0.66% of 390,000 active; inhibition, % at 9.99 µM; Q9Y6A5; AlphaScreen His-ARNT PAS-B/GST-TACC3 binding, luminescence; TACC3 fragment carries E629A point mutation;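 active = mean inhibition of replicates at least 50% and at least half of replicates each reaching 50%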
Of the large screens only hits and unclear results are named; the others gave an inactive call. This is a sample that favours compounds with a hit; in the whole collection about 1.7% have one here.

CC(C)CN(C(=O)COC(=O)CSc1ccccc1)c1c(N)n(Cc2ccccc2)c(=O)[nH]c1=O	Vif imaging 50
CO[C@H](CN(C)S(=O)(=O)c1ccc(F)cc1)[C@@H](C)CN(Cc1ccccc1Cl)[C@@H](C)CO	none (no result: Vif imaging, aDG glyco up, H9c2 protect, Glyco luc inh)
O=C(N[C@H]1CC[C@H](CCNS(=O)(=O)c2ccc(Cl)cc2)O[C@H]1CO)c1cnccn1	none (no result: Vif imaging, aDG glyco up, H9c2 protect, Glyco luc inh)
COCC(=O)Nc1ccc2c(c1)[C@@H]1C[C@H](CC(=O)N3CCN(C)CC3)O[C@H](CO)[C@@H]1O2	none (no result: Vif imaging, aDG glyco up, H9c2 protect, Glyco luc inh)
CC(=O)NC(c1cccs1)c1cc(F)c2cccnc2c1O (configuration not stated)	ARNT-TACC3 inh 55.8
C=CCSC(=C(C#N)C#N)c1cc2c([nH]1)CCCC2	Glyco luc inh 40.4
O=C(O)CCN1C(=O)/C(=C/c2ccc(-c3nc4ccccc4s3)o2)SC1=S	ARNT-TACC3 inh 64
C[C@H](CO)N1C[C@H](C)[C@@H](CN(C)S(=O)(=O)c2ccc(Cl)cc2)Oc2ccc(NC(=O)Cn3cnnn3)cc2CC1=O	none (no result: Vif imaging, aDG glyco up, H9c2 protect, Glyco luc inh)
Cc1ccc(NC(=O)C2(C)CCN2Cc2ccc(OC(C)C)cc2)cc1 (configuration not stated)	none (no result: ARNT-TACC3 inh)
COc1cccc(/C=N/Nc2ncnc3scc(-c4ccccc4)c23)c1O	H9c2 protect 70
CCOC(=O)c1c(N)c2cc([N+](=O)[O-])ccc2n1C	none
CCCC(=O)Nc1ccc2c(c1)C(=O)N(C)[C@H]1CC[C@H](CC(=O)NCC3CCCCC3)O[C@@H]1CO2	none (no result: Vif imaging, aDG glyco up, H9c2 protect, Glyco luc inh)
O=C(COc1nsnc1N1CCOCC1)N/N=C/c1ccccc1O	H9c2 protect 73, ARNT-TACC3 inh 59
COc1cc(-c2cc(NC(C)=O)c3ncc(-c4ccc(F)cc4)n3c2)cc(OC)c1OC	H9c2 protect 54 (no result: ARNT-TACC3 inh)
NC(=O)c1nsc(C(=O)N(CCc2ccccc2)C(C(=O)NC2CCCC2)c2ccco2)c1N (configuration not stated)	H9c2 protect 78
COc1cc(OC)cc(-c2sc3ccc(OC)cc3c2C#CCO)c1	none (no result: ARNT-TACC3 inh)
O=C(COc1ccc(Cl)cc1)NNC(=O)c1ccccn1	none (no result: Vif imaging)
CC1(C)Oc2ccc(C(=O)N/N=C/c3ccc(O)cc3)cc2NC1=O	Vif imaging 108.8
Cc1ccc(S(=O)(=O)N(C)C[C@@H]2Oc3ccc(NC(=O)CCC(F)(F)F)cc3CC(=O)N([C@@H](C)CO)C[C@@H]2C)cc1	Glyco luc inh 33 (no result: Vif imaging)
COc1ccc(S(=O)(=O)N(C)C[C@H]2Oc3c(NC(=O)C4CCCCC4)cccc3C(=O)N([C@@H](C)CO)C[C@@H]2C)cc1	none (no result: Vif imaging, aDG glyco up, H9c2 protect, Glyco luc inh)
CO[C@@H](CN(C)C(=O)c1cnccn1)[C@H](C)CN([C@@H](C)CO)S(=O)(=O)c1ccc(C)cc1	none (no result: Vif imaging, aDG glyco up, H9c2 protect, Glyco luc inh)
Cc1ccccc1C(=O)Nc1ccc(C(=O)N/N=C/c2ccc(O)cc2)cc1	Vif imaging 70
C[C@@H]1CN([C@H](C)CO)S(=O)(=O)c2ccc(C#Cc3ccccc3)cc2O[C@H]1CN(C)S(=O)(=O)c1cn(C)cn1	none (no result: Vif imaging, aDG glyco up, H9c2 protect, Glyco luc inh)
Nc1nnn(CC(=O)N/N=C/c2cccc(Cl)c2)n1	Vif imaging 61
O=C(Nc1ccccc1N1CCOCC1)c1cc2ccccc2o1	none
CC(=NNC(=S)Nc1ccc(C)cc1)c1ccccn1	ARNT-TACC3 inh 61.8
COCc1cc(=O)[nH]c(Nc2nc3ccccc3o2)n1	ARNT-TACC3 inh 59.9
O=C(O)c1cc2c([nH]c1=O)CCCC2	none
O=C(c1ccc(N2CN(C(=O)c3ccco3)c3nc4ccccc4nc32)cc1)N1CCOCC1	H9c2 protect 72.2
CCN1CC=C2C(C1)C(c1ccc(Cl)s1)C(C#N)=C(N)C2(C#N)C#N (configuration not stated)	Vif imaging 87
CCOc1ccc(OCC(=O)N(CCC2=CCCCC2)c2c(N)n(Cc3ccccc3)c(=O)[nH]c2=O)cc1	Glyco luc inh 80
CCSC1=NC(C)(C)C=C(/C=C/c2ccc(Cl)cc2Cl)N1	ARNT-TACC3 inh 45
CC1CN(S(=O)(=O)c2ccc(C(=O)Nc3nnc(-c4ccc5c(c4)CCCC5)o3)cc2)CC(C)O1 (configuration not stated)	H9c2 protect 62.5
CCOC(=O)c1c(C)oc2c(F)c(F)c(F)c(F)c2c1=O	Glyco luc inh 30.5
COc1ccc([C@H]2CC(=O)C=C(c3cc4ccccc4s3)C2)cc1	Vif imaging 51
COc1ccc(CN(C)C[C@H]2Oc3c(NS(=O)(=O)c4ccccc4)cccc3C(=O)N([C@H](C)CO)C[C@H]2C)cc1	none (no result: Vif imaging, aDG glyco up, H9c2 protect, Glyco luc inh)
O=C1c2cccnc2Oc2ccc(Cl)cc2N1Cc1ccc(F)cc1	H9c2 protect 63.4
COc1cccc(/C=N/NC(=O)c2ccncc2)c1OC(=O)c1ccc(Br)cc1	H9c2 protect 55
c1cnc2ncc3sccc3c2c1	none (no result: Vif imaging)

Screening results deposited in PubChem BioAssay by several laboratories.
